# Lassa entry inh = qHTS for Inhibitors of binding or entry into cells for Lassa Virus | Lassa virus pseudotype entry inhibition, cell reporter | Potency, µM (top dose mostly 37.9 µM), without a hit: at the top dose activity change, negative = inhibition, usual class: inhibitors | 1.2% of 300,000 active | AID 540256, 2011; calls by dose curve; tested in HEK293 cells; further: nearly all actives have a fitted effect of over 50% in size
# FMDV antiviral = High Throughput Screening for Foot and Mouth Disease Virus Antivirals. FMDV antiviral cell-based qHTS. Potency, µM (top dose mostly 57.9 µM), for inactives: top-dose activity change, negative = inhibition, most hits filed as inhibitors. 1.2% of 410,000 active; calls by dose curve; tested in HEK293T cells; further: read-out not given here; nearly all actives have a fitted effect of over 45% in size
# Marburg entry inh = qHTS for inhibitors of binding or entry into cells for Marburg Virus; 1.8% of 300,000 active; Potency, µM (highest dose often 37.8 µM), inactives show at the highest dose activity change, negative = inhibition, most hits filed as inhibitors; Marburg virus pseudotyped entry inhibition, cell reporter; AID 540276, 2011; calls by dose curve; tested in HEK293 cells
# RE007 growth inh = qHTS Assay for Inhibitors of the HIV-1 protein Vpr. S. pombe RE007 Vpr strain, BacTiter-Glo ATP luminescence, 24 h. Potency, µM (top dose mostly 92.2 µM), for inactives: top-dose activity change, negative = less growth, hits mostly inhibitors. 0.21% of 360,000 active. AID 651644, 2012; active means well fitted falling curve with a large enough effect; inconclusive means small, poorly fitted or top-dose-only effect; inactive means no such curve, though single readings can be large or run the other way; further: nearly all actives have a fitted effect of over 50% in size
#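 Fission yeast RE007 carrying one integrated HIV-1 vpr copy, seeded at OD 0.01 in PMG+AL medium with 23 nL pinned compound. Grown 24 h at 30 degrees; viability read by BacTiter-Glo luminescence after 5 min.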
# HCV inh = qHTS Assay for Inhibitors of Hepatitis C Virus (HCV); 3.4% of 340,000 active; Huh7.5.1 HCVcc-Cre infection, luciferase reporter, 44 h; Potency, µM (top dose mostly 41.8 µM), for inactives: top-dose activity change, negative = inhibition, most hits filed as inhibitors
#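 Whole-lifecycle infectious HCVcc-Cre system; cells 1,000/well, compound then virus (~0.5 moi) added 4 h after plating, 44 h culture. Luciferase read 15 sec following 15 min substrate incubation, room temp.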
# Sm TGR block = qHTS Assay for the Inhibitors of Schistosoma Mansoni Peroxiredoxins; Schistosoma mansoni thioredoxin glutathione reductase (TGR), Q962Y6; purified TGR, DTNB reduction, TNB absorbance 405 nm; Potency, µM (titrated, usually from 114 µM), for inactives: at the top dose activity change, negative = inhibition, actives largely listed as inhibitors; 3% of 360,000 active; AID 485364, 2010; further: nearly all actives have a fitted effect of over 60% in size
#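 Kinetic colorimetric format: TGR-catalysed, NADPH-driven DTNB reduction monitored via TNB absorbance. Enzyme dispensed at 20 nM; compound exposure 15 min at room temperature before reaction start.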
# Starred values were filed as active, the others as inactive; ? = inconclusive; nt = not tested or not shown; [ ] = remark or other dose. A selection: hits, their analogues and other compounds. The true share with any hit is near 7.2%. Unless noted, the call rests on the fitted dose curve; in most records, active means well fitted curve in the direction sought with a large enough effect; inconclusive means small, poorly fitted or top-dose-only effect, or another doubt; inactive means no such curve, though single readings can be large; an effect the other way counts as inactive or inconclusive. On the % scale 0 is the no-effect control and ±100 the full control effect; potency means the concentration at half of the fitted maximal effect.
SMILES,Lassa entry inh,FMDV antiviral,Marburg entry inh,RE007 growth inh,HCV inh,Sm TGR block
Nc1c(C(=O)NCCN2CCOCC2)c2nc3ccccc3nc2n1Cc1ccco1,-3.0%,-21.2%,1.1%,-3.6%,4.2%,?
O=C1N(Cc2cccc(Cl)c2)C[C@@H]2C[C@@H](c3cccc4cccnc34)N3CCC[C@@]123,-19.7%[46.1 µM],-1.9%,?,0.5%,-29.0%,-29.9%
O=C(C1=C[C@@H](c2csc3ccccc23)C[C@@H](OCc2ccc(CO)cc2)O1)N1CCN(Cc2ccccc2)CC1,nt,-27.1%,nt,-3.3%,?,35.5µM*
CCOC(=O)c1n[nH]n2c1nc(=S)c1ccccc12,-9.7%[46.1 µM],17.5%,8.0%[46.1 µM],0.3%,5.4%,11.2µM*
COc1ccc(S(=O)(=O)Nc2ccc3c(c2)n(C)c(=O)n3C)cc1F,-23.7%[46.1 µM],-27.7%,-4.7%[46.1 µM],14.5%,?,-7.2%
CCC1CCc2c(sc(NC(=O)c3ccco3)c2C(N)=O)C1 (configuration not stated),?,36.0%,-1.5%,?,3.98µM*,-23.9%
CC(C)CCNC(=O)CCc1nnc(Cc2c[nH]c3ccccc23)o1,nt,11.8%,nt,-11.5%,3.4%,12.6µM*
Cc1ccc(Sc2cc(NCCCO)c([N+](=O)[O-])c3nonc23)cc1,nt,?,nt,1.7%,17.1%,3.55µM*
O=C(Nc1sc2c(c1C(=O)NC1CCCCC1)CCC2)c1ccco1,-15.8%,-14.5%,0.3%,3.5%,?,?
Cc1cc(C)nc(SC(C(=O)O)c2ccccc2)n1 (configuration not stated),18.0%,1.9%,17.6%,1.8%,8.4%,1.0%
O=[N+]([O-])c1ccc(Sc2nc3ccccc3o2)c([N+](=O)[O-])c1,-26.8%[14.3 µM],35.5µM*,16.4µM*,?,nt,3.98µM*
Cc1cc(OCc2cn(CC(=O)c3ccc(O)cc3)nn2)cc(C)c1C,-18.3%[46.1 µM],nt,nt,nt,nt,nt
CCN(CC)c1cc(NCCO)c([N+](=O)[O-])c2nonc12,-2.8%[46.1 µM],-1.1%,?,-15.3%,-11.1%,-11.3%
CCCCCCOc1ccc(/C=C/C(=O)Nc2sc3c(c2C(=O)OC)CCC3)cc1OC,20.2%[46.1 µM],14.1µM*,nt,nt,nt,-1.8%
O=[N+]([O-])c1cc(-c2ccc([As](=O)(O)O)cc2)ccc1[As](=O)(O)O,nt,nt,nt,nt,nt,8.91µM*
Cc1c(Cl)cccc1-n1ncc(C(=O)Nc2ccc(Br)cc2F)c1C1CCNCC1,1.7%[46.1 µM],?,nt,nt,nt,-9.8%
Cc1cc(C)nc(Sc2nc(Cl)nc(N(c3ccccc3)c3ccccc3)n2)n1,-8.9%,35.5µM*,?,10.7%,?,0.0%
COc1ccc(S(=O)(=O)Nc2ccc3c(c2)OCO3)cc1OC,4.9%,97.9%,-17.5%,9.8%,4.3%,-10.4%
Clc1ccccc1Nc1ncnc2c1nc1n2CCCCC1,?,11.3%,nt,nt,nt,24.1%
c1ccc(OCCN2CCNCC2)cc1,-1.3%[46.1 µM],10.9%,9.8%[46.1 µM],-5.1%,-7.6%,nt
CCOC(=O)c1c(NC(=O)/C=C/c2ccc(OCC)c(OC)c2)sc2c1CCC2,4.1%[46.1 µM],-10.3%,9.2%[46.1 µM],nt,nt,13.7%
O=c1[nH]c2ccccc2n1CCCN1CCN(C(c2ccccc2)c2ccccc2)CC1,18.4µM*,nt,12.6µM*,nt,3.1%[8.37 µM],-11.5%
CCC(CC)C(=O)N1CCc2cc(OC)c(OC)cc2C1COc1ccccc1OC (configuration not stated),-4.6%[46.1 µM],-19.9%,nt,nt,nt,-3.6%
COc1cccc(CNC(=O)CC(c2ccc(F)cc2)N2Cc3ccccc3C2=O)c1 (configuration not stated),5.6%[46.1 µM],15.8%,nt,nt,nt,-2.0%
Cc1cc(C)cc(NS(=O)(=O)c2ccc3c(c2)c(=O)n(C)c(=O)n3C)c1,?,nt,?,-13.3%,6.31µM*,12.6%
O=C(NCc1nc2cccnc2n1Cc1ccc(F)cc1)c1ccccc1C(F)(F)F,6.3%[46.1 µM],-6.6%,nt,nt,nt,-1.6%
CN(Cc1ccccc1)c1nc(N)c([N+](=O)[O-])c(NCc2ccccc2)n1,?,35.5µM*,?,2.6%,?,-2.9%
Cc1ccnc(Sc2ccc([N+](=O)[O-])cc2[N+](=O)[O-])n1,?,?,13µM*,?,?,?
COc1ccc(CCN(C)c2ccc(S(=O)(=O)N3CCCC3)cc2[N+](=O)[O-])cc1OC,?,?,-32.0%,nt,?,-4.1%

# Bioassay records as filed in PubChem BioAssay.
